{"source": "the supplement of paper PMC8728848", "binders": {"B1": {"name": "Gal 9 (Canis lupus) (protein)", "chain": "MAFSSSQPPYLSPGVPFSGKIQGGLQDGLKITINGTILYCNGTRFAVNFHSGHSDSDIAFHFNPRFEEGGYVVCNTKQKGSWGSEERKMQMPFQMGNPFELCFMVNSCDFKVTVNGSHFTQYSHRVPFHYVDTLSITGAVQLSYISFQSPGVWQSSSAPITQTVIHTVQTTPGQPFPNPIIPPTAYPTPTYPMPFFTSIPGGLYPSKSIIVSGTVLPGAKRFHINLRSGNDIAFHLNPRFNENTVVRNMQINNSWGSEERSLPRKMPFVQGQSFSVWIMCEGHCFKVAVDGEHLFEYYHRLKNLLAINNMEVAGDVQLTHVQT"}, "B2": {"name": "AAL (Aleuria aurantia), P18891 (protein)", "chain": "PTEFLYTSKIAAISWAATGGRQQRVYFQDLNGKIREAQRGGDNPWTGGSSQNVIGEAKLFSPLAAVTWKSAQGIQIRVYCVNKDNILSEFVYDGSKWITGQLGSVGVKVGSNSKLAALQWGGSESAPPNIRVYYQKSNGSGSSIHEYVWSGKWTAGASFGSTVPGTGIGATAIGPGRLRIYYQATDNKIREHCWDSNSWYVGGFSASASAGVSIAAISWGSTPNIRVYWQKGREELYEAAYGGSWNTPGQIKDASRPTPSLPDTFIAANSSGNIDISVFFQASGVSLQQWQWISGKGWSIGAVVPTGTPAGW"}}, "test_in_all_cases": "glycan array binding signal (z-score within array); higher = stronger binding", "conditions_in_all_cases": "glycan notation: IUPAC condensed, linker removed", "key": {"[1]": {"molecular_target": "Neu5Ac(a2-3)Gal(b1-4)[Fuc(a1-3)]GlcNAc(b1-3)Gal", "how_it_was_run": "(§1)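 The Consortium for Functional Glycomics database supplied 3228 glycan arrays, of which those lacking an available protein sequence were dropped. The binding signal, a within-array Z-score, was averaged across arrays of the same protein sequence and across linkers. Negative scores can be read as non-binding.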"}, "[2]": {"molecular_target": "Neu5Ac(a2-6)Gal(b1-4)GlcNAc(b1-3)GalNAc", "how_it_was_run": "as §1"}, "[3]": {"molecular_target": "Neu5Ac(a2-6)GalNAc(b1-4)GlcNAc", "how_it_was_run": "as §1"}, "[4]": {"molecular_target": "Neu5Ac(a2-8)Neu5Ac(a2-3)[Gal(b1-3)GalNAc(b1-4)]Gal(b1-4)Glc", "how_it_was_run": "as §1"}, "[5]": {"molecular_target": "Neu5Ac(a2-8)Neu5Ac(a2-8)Neu5Ac(a2-8)Neu5Ac(a2-3)[GalNAc(b1-4)]Gal(b1-4)Glc", "how_it_was_run": "as §1"}, "[6]": {"molecular_target": "Neu5Ac(b2-6)Gal(b1-4)GlcNAc", "how_it_was_run": "as §1"}, "[7]": {"molecular_target": "Neu5Gc(a2-3)Gal(b1-3)GlcNAc", "how_it_was_run": "as §1"}, "[8]": {"molecular_target": "Fuc(a1-2)Gal(b1-3)GlcNAc(b1-2)Man(a1-3)[Fuc(a1-2)Gal(b1-3)GlcNAc(b1-2)Man(a1-6)]Man(b1-4)GlcNAc(b1-4)[Fuc(a1-6)]GlcNAc", "how_it_was_run": "as §1"}, "Fuc(a1-2)Gal(b1-4)Glc6S": {"molecular_target": "Fuc(a1-2)Gal(b1-4)Glc6S", "how_it_was_run": "as §1"}, "[9]": {"molecular_target": "Fuc(a1-2)Gal(b1-4)GlcNAc(b1-3)Gal(b1-4)GlcNAc(b1-3)Gal(b1-4)GlcNAc", "how_it_was_run": "as §1"}, "[10]": {"molecular_target": "Fuc(a1-2)Gal(b1-4)GlcNAc6S", "how_it_was_run": "as §1"}, "[11]": {"molecular_target": "Fuc(a1-2)Gal(b1-4)[Fuc(a1-3)]GlcNAc", "how_it_was_run": "as §1"}, "[12]": {"molecular_target": "Fuc(a1-2)Gal(b1-4)[Fuc(a1-3)]GlcNAc(b1-3)Gal(b1-4)[Fuc(a1-3)]GlcNAc(b1-3)Gal(b1-4)[Fuc(a1-3)]GlcNAc", "how_it_was_run": "as §1"}, "[13]": {"molecular_target": "Fuc(a1-2)Gal6S(b1-4)GlcNAc", "how_it_was_run": "as §1"}, "[14]": {"molecular_target": "Fuc(a1-2)[Gal(a1-3)]Gal(b1-3)GlcNAc(b1-2)Man(a1-3)[Fuc(a1-2)[Gal(a1-3)]Gal(b1-3)GlcNAc(b1-2)Man(a1-6)]Man(b1-4)GlcNAc(b1-4)GlcNAc", "how_it_was_run": "as §1"}, "Fuc(a1-3)GlcNAc": {"molecular_target": "Fuc(a1-3)GlcNAc", "how_it_was_run": "as §1"}, "[15]": {"molecular_target": "Fuc(a1-3)[Gal3S(b1-4)]GlcNAc", "how_it_was_run": "as §1"}, "Fuc(a1-4)GlcNAc": {"molecular_target": "Fuc(a1-4)GlcNAc", "how_it_was_run": "as §1"}, "[16]": {"molecular_target": "Gal(a1-3)Gal(b1-4)[Fuc(a1-3)]GalNAc", "how_it_was_run": "as §1"}, "Gal(a1-4)GlcNAc": {"molecular_target": "Gal(a1-4)GlcNAc", "how_it_was_run": "as §1"}, "[17]": {"molecular_target": "Gal(b1-3)GlcNAc(b1-3)Gal(b1-4)[Fuc(a1-3)]GlcNAc(b1-6)[Gal(b1-3)GlcNAc(b1-3)]Gal(b1-4)Glc", "how_it_was_run": "as §1"}, "[18]": {"molecular_target": "Gal(b1-3)GlcNAc(b1-3)GalNAc", "how_it_was_run": "as §1"}, "[19]": {"molecular_target": "Gal(b1-3)[GlcNAc(b1-6)]GlcNAc", "how_it_was_run": "as §1"}, "[20]": {"molecular_target": "Gal(b1-4)GlcNAc(b1-2)[Gal(b1-4)GlcNAc(b1-4)]Man(a1-3)[GlcNAc(b1-4)][Gal(b1-4)GlcNAc(b1-2)Man(a1-6)]Man(b1-4)GlcNAc(b1-4)GlcNAc", "how_it_was_run": "as §1"}, "[21]": {"molecular_target": "Gal(b1-4)GlcNAc(b1-3)Gal(b1-4)[Fuc(a1-3)GlcNAc(b1-6)]Gal(b1-4)Glc", "how_it_was_run": "as §1"}, "Glc(b1-4)Glc": {"molecular_target": "Glc(b1-4)Glc", "how_it_was_run": "as §1"}, "[22]": {"molecular_target": "GlcNAc(a1-3)Gal(b1-4)GlcNAc", "how_it_was_run": "as §1"}, "GlcNAc(b1-3)Gal": {"molecular_target": "GlcNAc(b1-3)Gal", "how_it_was_run": "as §1"}, "[23]": {"molecular_target": "GlcNAc(b1-3)Gal(b1-3)GalNAc", "how_it_was_run": "as §1"}, "[24]": {"molecular_target": "GlcNAc(b1-3)[GlcNAc(b1-6)]Gal(b1-4)GlcNAc", "how_it_was_run": "as §1"}, "[25]": {"molecular_target": "GlcNAc(b1-3)[GlcNAc(b1-6)]GlcNAc(b1-4)GlcNAc", "how_it_was_run": "as §1"}, "[26]": {"molecular_target": "GlcNAc(b1-4)Gal(b1-4)GlcNAc", "how_it_was_run": "as §1"}, "[27]": {"molecular_target": "GlcNAc6S(b1-3)Gal(b1-4)GlcNAc", "how_it_was_run": "as §1"}, "[28]": {"molecular_target": "Neu5Ac(a2-3)Gal(b1-3)GlcNAc6S", "how_it_was_run": "as §1"}, "[29]": {"molecular_target": "Neu5Ac(a2-3)Gal(b1-3)[Fuc(a1-4)]GlcNAc", "how_it_was_run": "as §1"}, "[30]": {"molecular_target": "Neu5Ac(a2-3)Gal(b1-4)GlcNAc(b1-6)[Gal(b1-3)]GalNAc", "how_it_was_run": "as §1"}, "[31]": {"molecular_target": "Neu5Ac(a2-3)Gal6S(b1-4)GlcNAc", "how_it_was_run": "as §1"}, "Neu5Ac(a2-3)GalNAc": {"molecular_target": "Neu5Ac(a2-3)GalNAc", "how_it_was_run": "as §1"}, "[32]": {"molecular_target": "Neu5Ac(a2-3)[Neu5Ac(a2-6)]GalNAc", "how_it_was_run": "as §1"}, "[33]": {"molecular_target": "Neu5Ac(a2-6)Gal(b1-4)GlcNAc(b1-2)Man(a1-6)[GlcNAc(b1-2)Man(a1-3)]Man(b1-4)GlcNAc(b1-4)GlcNAc", "how_it_was_run": "as §1"}, "[34]": {"molecular_target": "Neu5Ac(a2-8)Neu5Ac(a2-3)[GalNAc(b1-4)]Gal(b1-4)Glc", "how_it_was_run": "as §1"}, "[35]": {"molecular_target": "Neu5Ac(a2-8)Neu5Ac(a2-8)Neu5Ac", "how_it_was_run": "as §1"}}, "note": "The sample as a whole holds a higher share of the strongest signals than the screen did.", "data": [{"binder": "B1", "values": [{"measurement": "glycan array binding signal (z-score)", "setting": "[1]", "value": -0.343}, {"measurement": "glycan array binding signal (z-score)", "setting": "[2]", "value": -0.178}, {"measurement": "glycan array binding signal (z-score)", "setting": "[3]", "value": -0.345}, {"measurement": "glycan array binding signal (z-score)", "setting": "[4]", "value": -0.302}, {"measurement": "glycan array binding signal (z-score)", "setting": "[5]", "value": -0.331}, {"measurement": "glycan array binding signal (z-score)", "setting": "[6]", "value": -0.331}, {"measurement": "glycan array binding signal (z-score)", "setting": "[7]", "value": 0.216}]}, {"binder": "B2", "values": [{"measurement": "glycan array binding signal (z-score)", "setting": "[8]", "value": -0.012}, {"measurement": "glycan array binding signal (z-score)", "setting": "Fuc(a1-2)Gal(b1-4)Glc6S", "value": 3.52}, {"measurement": "glycan array binding signal (z-score)", "setting": "[9]", "value": 3.03}, {"measurement": "glycan array binding signal (z-score)", "setting": "[10]", "value": 2.6}, {"measurement": "glycan array binding signal (z-score)", "setting": "[11]", "value": 2.51}, {"measurement": "glycan array binding signal (z-score)", "setting": "[12]", "value": 2.68}, {"measurement": "glycan array binding signal (z-score)", "setting": "[13]", "value": 2.6}, {"measurement": "glycan array binding signal (z-score)", "setting": "[14]", "value": -0.407}, {"measurement": "glycan array binding signal (z-score)", "setting": "Fuc(a1-3)GlcNAc", "value": 2.85}, {"measurement": "glycan array binding signal (z-score)", "setting": "[15]", "value": 1.76}, {"measurement": "glycan array binding signal (z-score)", "setting": "Fuc(a1-4)GlcNAc", "value": 1.99}, {"measurement": "glycan array binding signal (z-score)", "setting": "[16]", "value": 2.52}, {"measurement": "glycan array binding signal (z-score)", "setting": "Gal(a1-4)GlcNAc", "value": -0.498}, {"measurement": "glycan array binding signal (z-score)", "setting": "[17]", "value": 0.584}, {"measurement": "glycan array binding signal (z-score)", "setting": "[18]", "value": -0.414}, {"measurement": "glycan array binding signal (z-score)", "setting": "[19]", "value": -0.62}, {"measurement": "glycan array binding signal (z-score)", "setting": "[20]", "value": -0.348}, {"measurement": "glycan array binding signal (z-score)", "setting": "[21]", "value": 0.521}, {"measurement": "glycan array binding signal (z-score)", "setting": "Glc(b1-4)Glc", "value": -0.525}, {"measurement": "glycan array binding signal (z-score)", "setting": "[22]", "value": -0.512}, {"measurement": "glycan array binding signal (z-score)", "setting": "GlcNAc(b1-3)Gal", "value": -0.501}, {"measurement": "glycan array binding signal (z-score)", "setting": "[23]", "value": -0.515}, {"measurement": "glycan array binding signal (z-score)", "setting": "[24]", "value": -0.514}, {"measurement": "glycan array binding signal (z-score)", "setting": "[25]", "value": -0.567}, {"measurement": "glycan array binding signal (z-score)", "setting": "[26]", "value": -0.525}, {"measurement": "glycan array binding signal (z-score)", "setting": "[27]", "value": -0.391}, {"measurement": "glycan array binding signal (z-score)", "setting": "[28]", "value": -0.493}, {"measurement": "glycan array binding signal (z-score)", "setting": "[29]", "value": 1.33}, {"measurement": "glycan array binding signal (z-score)", "setting": "[30]", "value": -0.444}, {"measurement": "glycan array binding signal (z-score)", "setting": "[31]", "value": 1.5}, {"measurement": "glycan array binding signal (z-score)", "setting": "Neu5Ac(a2-3)GalNAc", "value": -0.531}, {"measurement": "glycan array binding signal (z-score)", "setting": "[32]", "value": -0.551}, {"measurement": "glycan array binding signal (z-score)", "setting": "[33]", "value": -0.423}, {"measurement": "glycan array binding signal (z-score)", "setting": "[34]", "value": -0.499}, {"measurement": "glycan array binding signal (z-score)", "setting": "[35]", "value": -0.526}]}]}
